Experimental findings from PubChem BioAssay (NCI) are described below.

Among the test systems are NCI-H23 lung; NCI-H226 lung; NCI-H322M lung; HOP-62 NSCLC; NCI-H460 lung; HOP-92 NSCLC; NCI-H522 lung; A549/ATCC NSCLC; 786-0 renal; COLO 205 colon; DU-145 prostate; K-562 leukemia; MALME-3M melanoma; MDA-MB-231 breast; SF-268 CNS; SF-295 CNS; SF-539 CNS; UACC-257 melanoma; M14 melanoma.
Common to all, as to assay: NCI-60 one-dose screen, 48 h (100 = growth as untreated, 0 = no growth, -100 = all killed)
Common to all, as to conditions: 10 µM

Compounds without any hit were thinned out: in the full panel of roughly 83,000, 20% have a hit.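 Single-dose data. Exposure time 48 hours. Values below 10 considered active.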 Values without a mark were called inactive. The source made the active and inactive calls.

`O=c1[nH]c2ccccc2cc1CSc1ccc(Nc2nccc(-c3ccc(C(F)(F)F)cc3)n2)cc1`: the growth in the experiment with NCI-H23 lung is 35.3%; with NCI-H226 lung it was -27.2% (active); in the experiment with NCI-H322M lung, 23.8%; in the experiment on HOP-62 NSCLC, -14% (active); in the experiment with NCI-H460 lung, 2.12% (active); in the experiment with HOP-92 NSCLC it was -1.46% (active). The growth was 28.3% with NCI-H522 lung; -16.8% (active) in the experiment with A549/ATCC NSCLC; -49.7% (active) in the experiment with 786-0 renal; 18% with COLO 205 colon; 32.3% in the experiment with DU-145 prostate; 54.9% in the experiment with K-562 leukemia. The growth is 6.21% (active) in the experiment on MALME-3M melanoma; 11.9% with MDA-MB-231 breast; 40.4% in the experiment with SF-268 CNS; -62.6% (active) with SF-295 CNS; 12% in the experiment on SF-539 CNS; 90% in the experiment with UACC-257 melanoma. In addition, the growth in the experiment with M14 melanoma was 80.1%.

Take `COc1cc(C2CC(c3ccccc3)=Nc3c(N)nc(N)nc3N2)ccc1Oc1nc(Nc2ccc(F)cc2)nc(N(C)C)n1` (centres undefined): the growth in the experiment with NCI-H23 lung was 43.9%; with NCI-H226 lung it was 40.4%; in the experiment with NCI-H322M lung it was 71.7%; in the experiment with HOP-62 NSCLC, 85.7%; in the experiment with NCI-H460 lung, 10.6%; with HOP-92 NSCLC, 16.3%. For the same molecule, the growth is 65.6% in the experiment with NCI-H522 lung; 66.3% in the experiment with A549/ATCC NSCLC; 43.4% in the experiment on 786-0 renal; 28% in the experiment with COLO 205 colon; 48% in the experiment on DU-145 prostate; 17.9% with K-562 leukemia. The growth in the experiment on MALME-3M melanoma is 32.4%; in the experiment on MDA-MB-231 breast it was 31%; in the experiment with SF-268 CNS it was 55%; in the experiment with SF-295 CNS, 45.9%; in the experiment on SF-539 CNS it was 63%; with UACC-257 melanoma, 45.4%. Moreover, in the experiment with M14 melanoma, the growth was 46.6%.

For `CCOP(=O)(OCC)O[C@H]1CCC(=O)[C@@H]2[C@H]1[C@H]1C[C@@H]3[C@@]4(C)CCCC(C)(C(=O)OC)[C@@H]4CC[C@@]23C=C1C(C)C` (some centres undefined), the growth in the experiment with NCI-H23 lung is 50.3%; in the experiment on NCI-H226 lung, 48.9%; with NCI-H322M lung, 102%; with HOP-62 NSCLC it was 76.8%; with NCI-H460 lung it was 66.4%; in the experiment on HOP-92 NSCLC it was 46.8%. Also, the growth in the experiment on NCI-H522 lung is 31.6%; in the experiment with A549/ATCC NSCLC, 49.7%; in the experiment on 786-0 renal it was 63.3%; with COLO 205 colon, 47.6%; with DU-145 prostate, 83.1%; in the experiment with K-562 leukemia it was 30.1%. The growth is 86.2% with MALME-3M melanoma; 67% in the experiment on MDA-MB-231 breast; 76.4% in the experiment on SF-268 CNS; 69.1% with SF-295 CNS; 71.7% with SF-539 CNS; 41.8% in the experiment on UACC-257 melanoma. Also, the growth in the experiment on M14 melanoma is 55.4%.

Consider `Nc1nc(Nc2ccccc2)nn1Cc1c(Cl)cccc1Cl`, for which the growth with NCI-H23 lung is 34.1%; in the experiment with NCI-H226 lung, 30.4%; with NCI-H322M lung it was 51.8%; in the experiment on HOP-62 NSCLC it was 60.6%; with NCI-H460 lung, 24.8%; in the experiment with HOP-92 NSCLC, -17.4% (active). The growth in the experiment on NCI-H522 lung was 21.1%; in the experiment on A549/ATCC NSCLC it was 43.1%; in the experiment with 786-0 renal it was 27.8%; with COLO 205 colon, 33.2%; in the experiment on DU-145 prostate, 48%; with K-562 leukemia, 12.8%. Besides, the growth in the experiment on MALME-3M melanoma is 31.4%; with MDA-MB-231 breast it was 24.1%; in the experiment with SF-268 CNS, 50%; in the experiment with SF-295 CNS, 46.6%; in the experiment with SF-539 CNS, 37.6%; in the experiment with UACC-257 melanoma it was 69.7%. For the same molecule, in the experiment with M14 melanoma, the growth is 35.5%.

In the case of `O=C(Nc1cccc([N+](=O)[O-])c1)Nc1cccc([N+](=O)[O-])c1`, the growth was 65.5% with NCI-H23 lung; 74.4% in the experiment on NCI-H226 lung; 89.2% in the experiment on NCI-H322M lung; 92.7% with HOP-62 NSCLC; 70.5% in the experiment with NCI-H460 lung; 80.4% in the experiment on HOP-92 NSCLC. The growth with NCI-H522 lung is 64.8%; in the experiment on A549/ATCC NSCLC, 82.2%; in the experiment on 786-0 renal, 74%; in the experiment on COLO 205 colon it was 121%; in the experiment on DU-145 prostate it was 82%; with K-562 leukemia, 57.6%. The growth was 98.6% in the experiment with MALME-3M melanoma; 87.5% with MDA-MB-231 breast; 79.9% in the experiment on SF-268 CNS; 76.3% with SF-295 CNS; 93% in the experiment with SF-539 CNS; 93.2% in the experiment on UACC-257 melanoma. For the same molecule, the growth with M14 melanoma was 87.2%.

As for `COc1ccc(/C=C/C(=O)c2ccc(NC(=O)CN3C(=O)NC(C)(c4ccccc4)C3=O)cc2)cc1` (centres undefined), the growth in the experiment on NCI-H23 lung is 83.8%; with NCI-H226 lung it was 80.3%; with NCI-H322M lung, 105%; in the experiment on HOP-62 NSCLC, 95.1%; in the experiment with NCI-H460 lung, 102%; in the experiment with HOP-92 NSCLC, 120%. Besides, the growth is 86.8% in the experiment on NCI-H522 lung; 85.9% in the experiment on A549/ATCC NSCLC; 81.2% in the experiment with 786-0 renal; 106% in the experiment with COLO 205 colon; 87.7% in the experiment on DU-145 prostate; 60.2% in the experiment on K-562 leukemia. Also, the growth in the experiment with MALME-3M melanoma is 90.5%; with MDA-MB-231 breast, 87%; in the experiment on SF-268 CNS, 67.3%; in the experiment on SF-295 CNS, 76.1%; in the experiment with SF-539 CNS, 80%; with UACC-257 melanoma it was 92.4%. Besides, the growth with M14 melanoma is 87.9%.
